This passage reports growth results from PubChem BioAssay (NCI).

This is part of a sample that, as a whole, favours compounds with a hit. Of some 83,000 tested, about 20% had one in any assay.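 Interpretation: 100, growth as untreated; towards 0, rising growth inhibition; 0, no net growth; 0 to -100, cell death. Compounds scoring below 10 were considered active.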 Values without a mark were called inactive. The source made the active and inactive calls.

In this assay the test system is NCI-H322M lung. Briefly: NCI-60 one-dose screen, 48 h (100 = growth as untreated, 0 = no growth, -100 = all killed). Particulars: 10 µM unless noted.
Regarding `O=C(Nc1cccc2ccccc12)c1cc2ccccc2cc1O`, the growth is -4.28% (active).
The value for `COc1cc2c(O)n(CCCN3CCOCC3)c3c4cnc5cccc(c(=O)c3c2cc1OC)c54` was 47.2%.
The value for `C#CCNC(=O)CC[C@@H](C)[C@H]1CC[C@H]2[C@@H]3CC[C@@H]4CC(=O)CC[C@]4(C)[C@H]3CC[C@]12C` was -5.44% [100 µM] (active); that for `COc1ccc(NC(=O)Nc2ccc(-c3cccnc3)cc2N2CCC(CO)CC2)cc1` was 59.1%; that for `CC1(C(=O)O)CCC(N)(C(=O)O)C1(C)C` (configuration not stated) was 108%.
`COc1ncc(-c2ccc3nccc(C#CCCCCC(=O)NO)c3c2)cc1NS(=O)(=O)c1ccc(F)cc1F`: the growth was 7.5% (active).
The value for `O=C(O)CC1CCCCC1c1ccccc1` (configuration not stated) was 103%; that for `CC(C)=CC/C=C(/C)[C@H]1CC[C@]2(C)[C@@H]1CC[C@@H]1[C@@]3(C)CCC(=O)NC(C)(C)[C@@H]3CC[C@]12C` was 36.1% [100 µM].
Under `Cc1nc(Cl)c2c(n1)N(C)c1ccc(Cl)cc1C(C)C2` (configuration not stated) stands 97.1%; under `Cc1ccc(N)c(O)c1`, 91%; under `Nc1ccc(Cl)c([N+](=O)[O-])c1`, 106%.
Turning to `O=[N+]([O-])c1cccc(N=NNc2cccc([N+](=O)[O-])c2)c1`, the growth is 101%.
As to `C=C(C)[C@@H]1CC[C@]2(C)[C@H](CC[C@@H]3[C@@H]([C@@](C)(O)CCC=C(C)C)CC[C@]32C)[C@@]1(C)CCC(=O)N1CCN(C)CC1`, the growth was -97.5% [100 µM] (active).
The value for `Cn1cc(-c2noc(C(=O)c3cn(C)c4ncc(Br)cc34)n2)c2ccccc21` was 91%; that for `COc1cc(NCc2ccccc2O)c2ncccc2c1` was 90.7%.
The value for `Cc1ccc(C2=C/C(=C/c3ccc(Br)cc3)C(=O)N2CCc2ccc(S(N)(=O)=O)cc2)cc1` was 90.6%; that for `Nc1nc(Nc2ccccc2)c2ncn(Cc3ccc4c(c3)OCO4)c2n1` was 58.1%; that for `O=C(CCCSc1nc(-c2ccccc2)cc(-c2ccccc2)n1)NO` was 12.6%.
Under `FC(F)(F)c1ccc2c(c1)Sc1ccccc1N2` stands 103%.
With `O=C1NC(=O)C(Cc2ccccc2)(Cc2ccccc2)N1`, the growth is 106%.
The value for `C=C(C)[C@@H]1CC[C@]2(C(=O)N3CCN(C)CC3)CC[C@]3(C)[C@H](CC[C@@H]4[C@@]5(C)C/C(=C/c6ccncc6)[C@H](O)C(C)(C)[C@@H]5CC[C@]43C)[C@@H]12` was -27% [100 µM] (active); that for `C[C@@H](NC(=O)[C@@H](CC(=O)N1CCC(N2CCCCC2)CC1)N1C(=O)[C@@H](N2C(=O)OC[C@@H]2c2ccccc2)[C@H]1/C=C/c1cccc(Cl)c1)c1ccccc1` was 82.1%.
The value for `N#C/C(=C(/O)CCCO)c1nc2ccccc2c(=O)[nH]1` was 105%; that for `Cn1cc(-c2nnc(-c3cn(C)c4ncc(Br)cc34)s2)c2cc(Br)ccc21` was 89.8%.
The value for `CC1(C)CC[C@]2(C(=O)OC(=O)[C@]34CCC(C)(C)C[C@@H]3C3=CC[C@@H]5[C@@]6(C)CCC(=O)C(C)(C)[C@@H]6CC[C@@]5(C)[C@]3(C)CC4)CC[C@]3(C)C(=CC[C@@H]4[C@@]5(C)CCC(=O)C(C)(C)[C@@H]5CC[C@]43C)[C@H]2C1` was 86.9% [100 µM]; that for `Cn1cc(-c2noc(-c3cn(C)c4ncc(Br)cc34)n2)c2cc(Cl)ccc21` was 47.4%.
For `CCc1cccc(Cl)c1`, the growth is 108%.
Regarding `c1cc2ccc3cc2cc1CNCCN1CCNCc2ccc4ccc(cc4c2)CNCCN(CCNC3)CCNCc2ccc3ccc(cc3c2)CNCC1`, the growth was 56.3%.
The value for `COc1ccc(-c2cc(-c3ccccc3)nc(NCCNc3ccnc4cc(Cl)ccc34)n2)cc1` was -81% (active).
The value for `O=C(N/N=C\c1cc(Cl)ccc1O)N/N=C/c1cc(Cl)ccc1O` was 74.7%.
Under `O=C1Nc2ccccc2/C1=C/C(=O)c1ccc(N2CCCCC2)cc1` stands 96.6%.
Take `O=c1c2c3c(sc2n2cnnc2n1Cc1ccccc1)CCCC3`: the growth is 104%.
Under `Cn1c(=O)c(C#N)c(-c2ccco2)n2c(S(=O)(=O)Cc3ccccc3)nnc12` stands 89.1%; under `CCCCCn1sc(=O)n(Cc2ccc(CNC(=O)OCc3ccc4cccc(O)c4n3)cc2)c1=O`, 41.8%; under `O=C(N/N=C/c1ccc([N+](=O)[O-])cc1)c1ccc(Br)o1`, 129%.
Under `C=C(C)[C@@H]1CC[C@]2(COCCC#N)CC[C@]3(C)[C@H](CC[C@@H]4[C@@](C)(CCCNCCC#N)[C@H](C(=C)C)CC[C@]43C)[C@@H]12` stands 72.2% [100 µM]; under `C=C(C)[C@@H]1CC[C@]2(C(=O)OC)CC[C@]3(C)[C@H](CC[C@@H]4[C@@]5(C)CC/C(=N\OCCC(=NCCC#N)NOCCC#N)C(C)(C)[C@@H]5CC[C@]43C)[C@@H]12`, 46.1% [100 µM].
